# According to PubChem BioAssay AID485364 (National Center for Advancing Translational Sciences (NCATS), 2010):
# In all, about 360,000 compounds went through this assay and about 11,000 (3.1%) were called active. A call without a number means that no potency is given here. Another 4% or so got no clear call; they are omitted. Calls follow the shape of the dose curve; as a rule, active = well fitted inhibition curve with a large enough effect; inconclusive = small, poorly fitted or top-dose-only effect; inactive = no such curve, though single readings can be large or run the other way. This excerpt belongs to a sample that is enriched for actives.
# Molecular target: Schistosoma mansoni thioredoxin glutathione reductase (TGR) (UniProt Q962Y6)
# Test: qHTS Assay for the Inhibitors of Schistosoma Mansoni Peroxiredoxins; also: nearly all actives have a fitted effect of over 60% in size
# Details: purified TGR, DTNB reduction, TNB absorbance 405 nm; series mostly up to 114 µM
# Excerpt: Schistosomiasis is a major neglected tropical disease that currently affects over 200 million. It is caused by different species of flatworms, such as Schistosoma mansoni. Over the last century, drugs to treat the disease have evolved from potassium antimonyl tartrate, artemisinin, oxamniquine, to praziquantel, with praziquantel remaining the universally-used single drug of choice over the past three decades. However, transmission rates have changed little with praziquantel, and there is evidence for the development of drug resistant parasites. Because there is currently no suitable alternative therapy available, there is an urgent need to identify new targets and drugs for schistosomiasis treatment. Thioredoxin glutathione reductase (TGR), one uniquely positioned S. mansoni enzyme, has been identified as a major component of the worms' distinct and compressed antioxidant "firewall". TGR is a multifunctional enzyme that catalyzes the interconversion between reduced and oxidized forms of both glutathione (GSH) and thioredoxins, thus making it an attractive new antiparasitic target. Recently, a quantitative high-throughput screen of the NIH Molecular Libraries Small Molecule Repository (MLSMR, ~71K at the time of the screen in 2007) was performed using an assay that targeted both TGR and peroxiredoxin2 (Prx2, an H2O2-reducing enzymatic component of the S. mansoni redox "firewall") by following the decrease of NADPH fluorescence. […] Additional mechanistic link between exogenous NO donation and parasitic injury for the oxadiazole-2-oxide class of compounds was also expanded and better defined. Although the screen addressed both TGR and Prx2, the assay required post-screen target deconvolution for further characterization of the actives. In addition, the fluorescence assay was also subject to fluorescence interference from compound library members. We have developed a 1536-well-based kinetic HTS assay to address TGR alone. The assay followed the reduction of 5, 5'-dithiobis (2-nitrobenzoic acid) (DTNB) (Ellman's reagent) by NADPH and measured the increase in absorbance at 412 nm of the reaction product, TNB. […] This assay format can be used to screen the current MLSMR collection (with >300K compounds available) to find novel TGR inhibitors. Furoxan is a good choice to serve as a positive control in the primary HTS assay.
# Three microliters of reagents (100 uM NADPH and 20 nM TGR or 100 uM NADPH as no-enzyme control) were dispensed into 1,536-well black clear-bottomed plates. Compounds (23 nL) were transferred via Kalypsys pin tool equipped with 1536-pin array (10 nL slotted pins, V&P Scientific, San Diego, CA). The plates were then be incubated for 15 min at room temperature, and 1 uL aliquot of 500 uM NADPH were added, immediately followed by a 1 uL aliquot of 15 mM DTNB to start the reaction. The plate was transferred to a ViewLux high-throughput CCD imager (Perkin-Elmer, Wellesley, MA) where kinetic measurements of the TNB absorbance were acquired using a 405 excitation filter. Throughout the screen, reagent bottles and all liquid lines were made light-tight to minimize reagent degradation. All screening operations were performed on a fully integrated robotic system (Kalypsys, San Diego, CA) containing one RX-130 and two RX-90 anthropomorphic robotic arms (Staubli, Duncan, SC). Library plates were screened starting from the lowest and proceeding to the highest concentration, and a "double-dipping" step of the highest concentration was required to access higher concentrations of compounds. Vehicle-only plates, with DMSO being pin-transferred to the entire column 5-48 compound area, were inserted uniformly at the beginning and the end of each library in order to monitor for and record any shifts in the background, which can be affected by reagent dispensers or loss in enzyme activity overtime. […]
# Potency is read from the fitted curve at half-maximal effect.
Compound,Potency,"activity change, negative = inhibition"
O=C(CCCN1C(=O)/C(=C/c2cccs2)SC1=S)Nc1ccc(O)cc1,inactive,–
Cc1ccc(OCCSc2nc(-c3cccs3)nc3cc(=O)[nH]n23)cc1Cl,inactive,–
COCCN1C(=O)C(=O)/C(=C(/O)c2ccc(S(=O)(=O)N3CCOCC3)cc2)C1c1ccc(OC)c(OC)c1 (stereo not given),inactive,–
Cc1ccc(S(=O)(=O)n2cnc3ccccc32)c(C)c1,inactive,–
O=C(c1cc(-c2ccc(Cl)s2)nc2ccccc12)N1CCOCC1,inactive,–
COc1cc2c(=O)c(S(=O)(=O)c3ccc(C(C)C)cc3)cn(Cc3ccccc3C)c2cc1OC,inactive,–
CC(NC(=O)c1cc(Sc2ccc(F)cc2F)nc2ccccc12)c1ccccc1 (stereo not given),inactive,–
CCc1ccc(S(=O)(=O)Nc2cc3c(cc2N2CCCCC2)n(C)c(=O)c(=O)n3C)cc1,50.1 µM (active),–
O=C(NC1CCCC1)C(c1ccco1)N(C(=O)c1ccco1)c1ccc(F)cc1 (stereo not given),inactive,–
CCOC(=O)c1c(S(=O)(=O)N2CCC(C(=O)NCc3ccccc3OC)CC2)c(C)n(C)c1C,inactive,–
CCOc1c(CNCc2ccc(C(=O)O)cc2)cccc1OC,inactive,–
N#Cc1nc(/C=C/c2ccc(F)cc2)oc1NC1CCCCC1,inactive,–
C=CCn1c(SCC(=O)/C(C#N)=C(\C)N)nc2sc(C)c(C)c2c1=O,inactive,–
CCN1N=C(c2ccccc2)CCC1=O,inactive,–
CCOC(=O)c1sc(NC(=O)/C=C/c2ccc(C(C)C)cc2)c(C(=O)OCC)c1C,inactive,–
CCc1c(C)sc(NC(=O)C2c3ccccc3Oc3ccccc32)c1C(=O)OC(C)C,inactive,–
CCc1ccccc1NC(=O)[C@@H]1CCC(=O)N1C1OC(=O)c2c1ccc(OC)c2OC (stereo not given in full),inactive,–
CCN(CC)CCNC(=O)Cn1ncc2c3ccccc3n(Cc3ccccc3C)c2c1=O,inactive,–
O=S(=O)(NCCS(=O)(=O)N1CCN(c2ccccc2)CC1)c1ccc(Cl)cc1,inactive,–
O=C(CSC1CC(=O)N(CCc2ccccc2)C1=O)Nc1ccc(Cl)cc1 (stereo not given),inactive,–
CN(C)c1ccc(C(CNS(=O)(=O)c2cc(F)ccc2F)N2CCOCC2)cc1 (stereo not given),44.7 µM (active),–
Cn1c(=O)c(Sc2ccc(Cl)cc2)c(O)c2ccccc21,inactive,–
Cc1cc(NC(=O)COn2nnc3ccccc32)no1,inactive,–
Cn1c(-c2ccc(F)cc2)cnc1SCC(=O)NNC(=O)Cc1ccccc1,–,-9.73% [at 57.1 µM] (inactive)
O=C(NCc1ccc2c(c1)CCN2C(=O)c1ccccc1)c1ccccc1,inactive,–

Compound,Potency,"activity change, negative = inhibition"
COc1cccc(N=C2SC(C(=O)Nc3cccc(Cl)c3)CC(=O)N2C)c1 (stereo not given),inactive,–
CCc1nn(CC(=O)NCC(C)c2ccccc2)c(=O)c2cc3occc3n12 (stereo not given),inactive,–
CCc1cc(=O)oc2c(C)c(OCC(=O)NCCN3CCOCC3)ccc12,inactive,–
C=CCNC(=O)CSc1nc2scc(-c3ccco3)c2c(=O)n1CC=C,39.8 µM (active),–
COc1ccc(CCNC(=O)c2nn(C)c3c2CSc2ccccc2-3)cc1OC,inactive,–
COc1ccc(OCCCC(=O)Nc2nnc(C3CCCO3)s2)cc1 (stereo not given),inactive,–
O=C(Nc1ccc(OC(F)(F)F)cc1)C1CCCN(S(=O)(=O)c2ccc(Br)s2)C1 (stereo not given),inactive,–
O=C(NCc1ccccc1Cl)C(=O)NCC1CCCN1S(=O)(=O)c1cccs1 (stereo not given),inactive,–
CCc1nc2cccnc2n1-c1ccc(C(=O)O)cc1,44.7 µM (active),–
Cc1cc(NC(=O)CN2CCCC(C)C2)n(-c2nc3ccccc3s2)n1 (stereo not given),12.6 µM (active),–
O=C(NC(=S)Nc1ccc(Cl)c(C(=O)O)c1)c1cncc(Br)c1,12.6 µM (active),–
CCc1ccc(Nc2ncc3c(n2)CC(c2ccco2)CC3=O)cc1 (stereo not given),39.8 µM (active),–
COc1ccc(CNC(=O)COCc2cc(-c3cccs3)on2)cc1OC,inactive,–
COc1ccc(-n2c(SCC(=O)NCc3cccs3)nnc2-c2ccoc2C)cc1,39.8 µM (active),–
CCCn1nc(C(=O)N2CCCc3ccccc32)c2ccccc2c1=O,inactive,–
CN(c1ccccc1)S(=O)(=O)c1ccc(Cl)c(C(=O)OCC(=O)N2CCOCC2)c1,inactive,–
CCOc1ccc(OCC)c(NC(=O)c2cc(C)nc3c2c(C)nn3-c2cccc(Cl)c2C)c1,inactive,–
Cc1cc(NS(=O)(=O)c2ccc3oc(=O)c4ncn(C)c4c3c2)ccc1Br,inactive,–
Nc1c(N(Cc2ccco2)C(=O)c2cccc(F)c2)c(=O)[nH]c(=O)n1Cc1ccccc1,inactive,–
Cc1cc(C)nc(S/C=C/C(=O)c2ccccc2)n1,1.12 µM (active),–
COc1ccc(NC2CC(=O)N(C)C2=O)cc1 (stereo not given),15.8 µM (active),–
COc1ccc(OC)c(NC(=O)C2CCN(S(=O)(=O)c3ccc(C)cc3)CC2)c1,inactive,–
CCOC(=O)c1ccc(NC(=O)CCS(=O)(=O)c2ccc3c(c2)oc(=O)n3C)cc1,inactive,–
Cc1ccc(-n2ncc3c(NCCCn4ccnc4)ncnc32)cc1Cl,inactive,–
Cc1cccn2c(=O)c(C(=O)NC(C)c3ccccc3)cnc12 (stereo not given),inactive,–

Compound,Potency,"activity change, negative = inhibition"
CCOC(=O)c1ccccc1NC(=O)CC1Nc2ccccc2NC1=O (stereo not given),39.8 µM (active),–
CCOC(=O)c1sc(NC(=O)CCN2CCOCC2)c(C(=O)OCC)c1C,inactive,–
Cc1cc2c(cc1C)C(c1cccc(OC(C)C)c1)CC(=O)N2 (stereo not given),inactive,–
CC(=O)N1CCCc2ccc(NS(=O)(=O)c3ccc(F)cc3F)cc21,inactive,–
COc1ccc(-n2nc(C(=O)NCCc3ccc(Cl)cc3)c3c4ccccc4n(C)c3c2=O)cc1Cl,inactive,–
Cc1cc(/C=C2\SC(=Nc3ccc(N4CCOCC4)cc3)N(C)C2=O)c(C)n1-c1cccnc1,inactive,–
Cc1ccc(-c2csc(-c3c[nH]c4ccccc34)n2)cc1,inactive,–
COC(=O)/C=C\C(=O)Nc1cccc([N+](=O)[O-])c1,0.794 µM (active),–
O=C(CSc1nnc(-c2c[nH]c3ccccc23)o1)c1ccccc1,inactive,–
CC(C)c1ccc(NC(=O)Cn2nnc(C(=O)NCCc3ccccc3)c2N)cc1,inactive,–
O=C(OCC(=O)c1c[nH]c2ccccc12)c1cccc(O)c1,inactive,–
O=C1Cc2cc(S(=O)(=O)Nc3ccc(OC(F)(F)F)cc3)cc3c2N1CCC3,inactive,–
COc1ccc(C2Sc3ccccc3NC3=C2C(=O)c2ccccc23)c(OC)c1OC (stereo not given),inactive,–
CCOC(=O)c1c(NC(=S)NC(=O)/C=C/c2cccs2)sc(C)c1C,inactive,–
Cc1ccccc1-n1c(C)cc(/C=C2\NC(=O)NC2=O)c1C,inactive,–
O=C(Nc1ccccc1Cl)N1CCC(CN2CCCCC2)CC1,inactive,–
O=C1CN(C(=O)COC(=O)C2CC(=O)N(Cc3ccco3)C2)c2ccccc2N1 (stereo not given),39.8 µM (active),–
Cc1cccn2c(=O)c3cc(C(=O)NCCN4CCOCC4)c(=N)n(Cc4cccnc4)c3nc12,inactive,–
O=[N+]([O-])c1ccc(N=Cc2c(O)ccc3ccccc23)cc1,22.4 µM (active),–
COc1ccc(OC)c(NC(=O)CSC2=Nc3ccccc3C3=NC(CC(=O)NCCc4ccccc4)C(=O)N23)c1 (stereo not given),inactive,–
Cc1ccc(-c2c3c(=O)n(C)c(=O)n(C)c3cn2-n2cnnc2)cc1,39.8 µM (active),–
CCS(=O)(=O)N1CCC(n2c(C)nc3cccnc32)CC1,inactive,–
CNc1ccc(-c2nc(-c3ccco3)no2)cc1[N+](=O)[O-],inactive,–
O=[N+]([O-])c1cc(S(=O)(=O)CCCN2CCOCC2)ccc1F,7.08 µM (active),–
CCOc1ccc(N2C(=O)CC(N(CCc3ccc(OC)c(OC)c3)C(=S)Nc3ccccc3)C2=O)cc1 (stereo not given),inactive,–

Compound,Potency,"activity change, negative = inhibition"
CC(=O)c1ccc(N2CCN(C3C(=O)c4ccccc4N3C(C)=O)CC2)cc1 (stereo not given),inactive,–
CCCCOC(=O)c1ccc(N2C(=O)CC(N3CCN(C/C=C/c4ccccc4)CC3)C2=O)cc1 (stereo not given),inactive,–
N#Cc1cccc(CN2CCC(=O)N(CCO)CC2)c1,inactive,–
CC(C)C12CN3CC(C(C)C)(CN(C1)C3c1ccc(OCc3ccccc3)cc1)C2=O (stereo not given),inactive,–
CCOC(=O)CC1=CC(=O)Nc2ccccc2N1,inactive,–
Cc1cc(=O)n2[nH]c(-c3sccc3-n3c(C)ccc3C)cc2n1,31.6 µM (active),–
CCOc1ccc(OCC)c(NC(=O)c2c(C)nn(-c3ccccc3)c2-n2cccc2)c1,inactive,–
CNc1ccc(-c2nc(-c3ccccc3C)no2)cc1[N+](=O)[O-],inactive,–
Cc1oc2ncn(CC(C)C)c(=O)c2c1C(=O)N1CCN(c2ccccc2F)CC1,inactive,–
COc1cccc(NC(=O)COC(=O)CCOc2ccccc2OC)c1,inactive,–
CCN1CC(CN(C)Cc2nc(-c3ccc(Cl)cc3)no2)CC1=O (stereo not given),inactive,–
C/C(=C\c1ccco1)C1Nc2cccc3cccc(c23)N1,3.55 µM (active),–
CNC(=S)N/N=C/c1ccc(N2CCOCC2)s1,28.2 µM (active),–
Clc1cc(-c2ccc(/C=N/n3cnnc3)o2)ccc1Br,inactive,–
Cc1nnc(N2CCC(C(=O)Nc3ccc(F)cc3)CC2)c2nn(-c3ccc(Cl)cc3)c(C)c12,inactive,–
CCN1C(=O)[C@@H]2[C@@H](c3ccc(-c4ccccc4)cc3)N3CCCC[C@@]3(C(=O)OC)[C@@H]2C1=O,35.5 µM (active),–
CC(C)(C)n1cnnc1Sc1ccc([N+](=O)[O-])cn1,inactive,–
Cc1cc(C(=O)OCC(=O)Nc2ccccc2Cl)c(C)o1,inactive,–
O=C(NCCc1csc(-c2ccc(C(F)(F)F)cc2)n1)C(=O)Nc1ccc(F)c(Cl)c1,inactive,–
CCCc1cc(=O)n2[nH]c(NCc3ccc(CC)cc3)nc2n1,inactive,–
O=C(Nc1nonc1-c1ccc(Cl)cc1)c1ccco1,inactive,–
O=C(CCCC(=O)N1CCN(c2cccc(Cl)c2)CC1)c1ccccc1,inactive,–
CCO[C@H]1OC(C(=O)O)=C[C@@H](C2CCCCC2)[C@@H]1CCCO,inactive,–
COc1cc(OC)cc(C(=O)OCC(=O)Nc2sccc2C(N)=O)c1,inactive,–
CCOc1ccc(NC(=O)c2c(NCc3cccc(OC)c3OC)sc3c2CCC3)cc1,inactive,–
